RORg inh = qHTS for inhibitors of ROR gamma transcriptional activity. Nuclear receptor ROR-gamma (Mus musculus), P51450. Drosophila S2 Gal4-RORgamma UAS-luciferase reporter, 20 h. Potency, µM (titrated, usually from 53.6 µM), inactives show at the top dose activity change, negative = inhibition, actives largely listed as inhibitors. actives 5.4% (n = 310,000). AID 2551, 2010; note: potency is the fitted concentration of half-maximal effect; % is set by controls: 0 for no effect and ±100 for the full control effect; nearly all actives have a fitted effect of over 60% in size
Target sequence (P51450 whole entry, looked up, the tested form may be a part): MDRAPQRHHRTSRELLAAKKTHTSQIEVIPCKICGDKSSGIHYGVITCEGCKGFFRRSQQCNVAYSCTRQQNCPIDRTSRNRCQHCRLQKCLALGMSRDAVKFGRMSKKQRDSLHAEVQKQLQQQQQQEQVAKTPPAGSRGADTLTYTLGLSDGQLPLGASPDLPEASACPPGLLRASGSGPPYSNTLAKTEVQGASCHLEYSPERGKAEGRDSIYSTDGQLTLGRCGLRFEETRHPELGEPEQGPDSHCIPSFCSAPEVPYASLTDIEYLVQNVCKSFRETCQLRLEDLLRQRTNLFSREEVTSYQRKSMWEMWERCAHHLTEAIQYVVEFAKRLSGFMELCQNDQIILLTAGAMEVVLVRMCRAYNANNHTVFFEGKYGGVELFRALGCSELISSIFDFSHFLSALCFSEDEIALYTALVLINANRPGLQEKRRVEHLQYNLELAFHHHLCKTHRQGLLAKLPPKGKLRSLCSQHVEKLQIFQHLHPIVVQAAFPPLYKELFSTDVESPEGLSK
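Stable Schneider cell line, Gal4 DNA-binding domain fused to ROR gamma, UAS-luciferase. Cmpd 1 hr RT → CuSO4 700 uM final → 20 hr RT → luciferase reagent 10 min → luminescence.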
Giardia kill = Small Molecules that selectively kill Giardia lamblia: qHTS. activity change, % at 7.66 µM, hits read low. Giardia lamblia trophozoite viability. actives 0.15% (n = 340,000); in the data active = activity change below about -80%; inconclusive = between about -30% and that limit;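 note: parasites exposed to compound for two days anaerobically before the ATP read; % is set by controls: 0 for no effect and ±100 for the full control effect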
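Giardia lamblia trophozoites (100 cells/well) were incubated with compounds for 48 h at 37 deg C under anaerobic conditions. Viability was read as ATP content by one-step luminescence after 15-30 min at room temperature.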
SW480 rereplic = A quantitative high throughput screen for small molecules that induce DNA re-replication in SW480 colon adenocarcinoma cells; SW480 DNA re-replication, Hoechst DNA content imaging, 48 h; AID 624297, 2012; Potency, µM (series often up to 46.1 µM), inactives show at the highest dose re-replication activation, hits mostly activators; actives 1.8% (n = 340,000); note: potency is the fitted concentration of half-maximal effect; % of control where 0% means no effect; nearly all actives have a fitted effect of over 55% in size
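First, 250 cells per well were seeded. Next, compound or vehicle (23 nL) was pinned in, plates sat 48 hr at 37 C. Finally Hoechst was added for 40 min before fluorescence scanning.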
Chronic BCR inh = qHTS Assay to Find Inhibitors of Chronic Active B-Cell Receptor Signaling. ABC-DLBCL IkBa-CBG/CBR reporter, luminescence ratio, 4 h. AID 493014, 2011. Potency, µM (titrated, usually from 46.1 µM), inactives show at the top dose activity change, negative = inhibition, hits mostly inhibitors. actives 0.05% (n = 340,000); active = well fitted inhibition curve with a large enough effect in the signal ratio, with a control signal flat, not every such curve was filed as active; inconclusive = small, poorly fitted or top-dose-only effect, or effect the other way, or a change in a side signal; the % refers to the signal ratio;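 note: potency is the fitted concentration of half-maximal effect; plate controls were basal doxycycline-induced cells for no effect and cells given 10 µM MG132 for full effect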
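Concentration-response series (up to 46 uM) were applied to TMD8 dual-reporter cells for 4 h at 37C with doxycycline. Green/red ratio, after filter-overlap correction, defined %Activity; red signal alone was normalised to basal cells and zero luminescence.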
VP16 counter = VP16 counterscreen qHTS for inhibitors of ROR gamma transcriptional activity. Drosophila S2 Gal4-VP16 UAS-luciferase, luminescence, 20 h. Potency, µM (series often up to 53.6 µM), for inactives: at the highest dose activity, negative = inhibition, actives largely listed as inhibitors. actives 3.5% (n = 310,000);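 note: Gal4-VP16 expression switched on by copper sulfate through the metallothionein promoter; potency is the fitted concentration of half-maximal effect; % is set by controls: 0 for no effect and ±100 for the full control effect; nearly all actives have a fitted effect of over 50% in size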
MCF10A rerep = A quantitative high throughput screen for small molecules that induce DNA re-replication in MCF 10a normal breast cells; MCF 10A DNA re-replication, Hoechst nuclear intensity, 48 h; Potency, µM (titrated, usually from 46.1 µM), inactives show top-dose activity, positive = re-replication, actives largely listed as activators; actives 2.9% (n = 350,000); note: potency is the fitted concentration of half-maximal effect; % of control where 0% means no effect; nearly all actives have a fitted effect of over 50% in size
An asterisk follows results filed as active; u = inconclusive; x = not tested or not shown; [ ] = another dose, or the depositor's remark. An excerpt weighted towards active compounds, which were near 8.3% of everything screened. Unless noted, calls come from the whole dose curve; as a rule, active = well fitted curve in the direction sought with a large enough effect; inconclusive = small, poorly fitted or top-dose-only effect, or another doubt; inactive = no such curve, though single readings can be large; an effect the other way counts as inactive or inconclusive.

SMILES	RORg inh	Giardia kill	SW480 rereplic	Chronic BCR inh	VP16 counter	MCF10A rerep
COc1ccc(OC)c(-c2c3c([nH]c(=S)c2C#N)CCCC3)c1	16µM*	-23	1%	9%	u	-3%
O=C(O)C1=CCCc2ccc(F)cc21	x	-16	-11%	x	x	-8%
CC(C)(C)c1cc(O)c(C(C)(C)C)cc1O	-32%	x	x	x	-18%	x
COc1ccc([N+](=O)[O-])cc1/C=N/NC(=O)CNC(=O)c1cccc(F)c1	10µM*	-6	20%	0%	u	7%
CCS(=O)(=O)N1CCN(C(=O)c2ccco2)CC1	7%	12	17%	-1%	8%	8.2µM*
Cc1ccc(N2CC(NC(=O)Cc3cccs3)CC2=O)cc1C (centres undefined)	x	x	x	-12%	x	x
CCOc1ccc(CN2CCN(Cc3cc4ccccc4[nH]3)CC2CCO)cc1 (centres undefined)	0%	15	u	10%	9%	23µM*
CCCCCC(CC)COC(=O)CC(C(=O)OCC(CC)CCCC)S(=O)(=O)O (centres undefined)	-27%	x	x	x	-5%	x
CC(CNC(=O)CCn1ccc2cc(S(=O)(=O)N3CCCC3)ccc21)c1ccccc1 (centres undefined)	42%	1	-4%	u	1%	0%
CCOC(=O)C(=O)Nc1nc(-c2ccccc2)c(-c2ccccc2)o1	20µM*	-7	0%	0%	-16%	17%
C=CCNC(=O)c1cc([N+](=O)[O-])cc2c(=O)[nH]c(Nc3ccc(Cl)c(Cl)c3)nc12	-4%	x	x	x	1%	x
C=CC[C@@H](CC(=O)N(CCO)Cc1ccccc1)C(=O)N[C@@H](COC(=O)[C@@H](CC=C)Cc1ccc(F)cc1)Cc1c[nH]c2ccccc12	x	9	1%	u	x	u
O=C(C=Cc1cccs1)c1cccs1	x	0	119%	x	x	u
CC1CC(C)CN(C(=O)c2cc3c(=O)n4ccccc4nc3s2)C1 (centres undefined)	16%	-5	27%	0%	6%	21µM*
CS(=O)(=O)c1nc(-c2ccc(F)cc2)cc(C(F)(F)F)n1	2.5µM*	-14	u	u	4.5µM*	3.7µM*
Cc1ccccc1OCC(=O)Nc1cccc(C(=O)O)c1	2.5µM*	-14	-29%	u	6.3µM*	-40%
O=C(COc1ccccc1[N+](=O)[O-])Nc1cccc(Cl)c1N1CCOCC1	u	-16	u	u	u	u
Cc1ccc(NC(=O)c2cc(N3C(=O)C=CC3=O)ccc2Cl)cc1C	u	-11	u	6%	7.9µM*	u
CCOC(=O)[C@H]1[C@H]2COc3ccc(Cl)cc3[C@@H]2N2C(=O)CN(Cc3ccco3)C(=O)[C@@]12C	x	-15	-19%	-3%	x	1%
CSCCC(NS(=O)(=O)c1ccc2c(c1)oc(=O)n2C)C(=O)N1CCN(c2cc(C)ccc2C)CC1 (centres undefined)	x	x	x	9%	x	x
COc1ccc2[nH]c(=O)c(CN(Cc3nnnn3Cc3ccco3)C3CCCCC3)cc2c1	-3%	0	u	u	3%	30%
Cc1ccc(-c2nnc(SCc3nc4ccccc4[nH]3)n2Cc2ccco2)cc1	11µM*	-2	15%	u	u	-16%
O=C(NN=C1CCCCCC1)c1cc2ccccc2cc1O	u	-10	-1%	1%	u	-3%
COc1cc(NC(=O)CCC(=O)OCCCC(F)(F)C(F)(F)F)nc(OC)n1	25%	-6	1%	-1%	5%	u
O=C(Nc1ccc(Cc2ccncc2)cc1)c1ccc(S(=O)(=O)N2CCCC2)cc1	u	6	u	0%	11µM*	u
O=C(COc1ccccc1)NCc1n[nH]c(=S)n1-c1ccccc1	-28%	6	0%	-2%	10%	-2%

Assay outcomes (PubChem)
